IDE exosite FP: exo-site inhibitors of human insulin-degrading enzyme; purified IDE, FL-6b probe fluorescence polarization; hits give low values; z-score at 20 µM; 6.3% of 17,000 active;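 active = z-score of -3 or lower, meaning strong loss of probe binding signal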;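 also: His-tagged human IDE residues 42-1019 made in E. coli with 30 nM FL-6b probe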
Target sequence (P14735 42-1019 limits assumed): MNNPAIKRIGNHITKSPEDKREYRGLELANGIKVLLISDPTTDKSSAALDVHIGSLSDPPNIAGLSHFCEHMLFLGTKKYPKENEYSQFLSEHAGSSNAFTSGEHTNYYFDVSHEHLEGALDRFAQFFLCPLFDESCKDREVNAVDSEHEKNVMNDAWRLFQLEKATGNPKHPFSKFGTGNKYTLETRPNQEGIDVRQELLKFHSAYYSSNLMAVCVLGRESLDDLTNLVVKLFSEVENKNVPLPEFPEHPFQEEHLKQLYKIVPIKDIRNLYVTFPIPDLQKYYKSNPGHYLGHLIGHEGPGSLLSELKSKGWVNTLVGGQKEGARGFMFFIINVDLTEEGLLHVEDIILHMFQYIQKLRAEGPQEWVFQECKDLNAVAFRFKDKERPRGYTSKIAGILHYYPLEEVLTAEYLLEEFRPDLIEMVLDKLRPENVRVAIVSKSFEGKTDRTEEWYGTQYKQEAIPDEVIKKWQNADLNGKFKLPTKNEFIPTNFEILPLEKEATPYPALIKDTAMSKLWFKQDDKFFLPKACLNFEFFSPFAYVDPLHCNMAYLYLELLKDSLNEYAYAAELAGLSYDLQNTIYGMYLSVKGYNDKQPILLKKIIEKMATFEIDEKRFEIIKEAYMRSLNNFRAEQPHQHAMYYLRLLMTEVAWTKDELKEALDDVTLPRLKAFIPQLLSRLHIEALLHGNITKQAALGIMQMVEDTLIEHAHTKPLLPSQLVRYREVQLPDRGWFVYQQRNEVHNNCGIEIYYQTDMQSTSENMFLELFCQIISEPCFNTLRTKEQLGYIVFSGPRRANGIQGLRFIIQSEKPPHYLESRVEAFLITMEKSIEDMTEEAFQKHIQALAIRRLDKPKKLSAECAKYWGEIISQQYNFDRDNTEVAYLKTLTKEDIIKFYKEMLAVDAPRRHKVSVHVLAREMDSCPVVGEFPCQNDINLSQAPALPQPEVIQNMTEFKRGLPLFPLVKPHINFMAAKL
An asterisk follows results filed as active; ! = not active in a repeat. Many of the other results were omitted from the sample, so hits are more common in it than they were.

How did O=C(c1ccccc1)N1CC(=O)N2[C@H](C1)[C@H](c1ccc(C#Cc3ccccc3)cc1)[C@@H]2CO do in these assays?
IDE exosite FP: -4.3*

Results for CCC(=O)N1[C@@H]2Cn3c(ccc(-c4ccccc4F)c3=O)[C@H]1[C@@H](C(=O)NC1CCC1)[C@@H]2CO ?
IDE exosite FP: 0.14

Results for COc1ccccc1-c1ccc(C2[C@@H]3CN(S(=O)(=O)c4ccc(F)cc4)C[C@H]2N3)cc1 (stereo partly specified) ?
IDE exosite FP: -3.1*!

How did CO[C@H]1CN(C)C(=O)c2ccc(NC(=O)c3cc(C)on3)cc2OC[C@H](C)NC[C@@H]1C do in these assays?
IDE exosite FP: 1.9

How did OC[C@@H]1[C@H](c2ccc(-c3ccccc3)cc2)[C@H]2CN(Cc3ccccn3)CCCCN12 do in these assays?
IDE exosite FP: -0.24

Results for CC(=O)N1CC(=O)N2[C@H](CO)[C@H](c3ccc(C#Cc4cccnc4)cc3)[C@@H]2C1 ?
IDE exosite FP: 2.1

How did CCCC#Cc1ccc([C@@H]2[C@@H](CO)N3C(=O)CN(C(=O)Nc4ccccc4)C[C@H]23)cc1 do in these assays?
IDE exosite FP: 5

What do the screens show for `COc1ccccc1-c1ccc([C@@H]2[C@H]3CN(C(=O)NC4CCCC4)CCCCN3[C@H]2CO)cc1`?
IDE exosite FP: -12*

Results for O=C(CN1CCOCC1)N1CCCCN2[C@@H](CO)[C@@H](c3ccc(-c4ccccc4)cc3)[C@@H]2C1 ?
IDE exosite FP: -1.3

Results for Cc1ccccc1-c1ccc([C@H]2[C@H](CO)N3CCCCN(S(=O)(=O)c4cn(C)cn4)C[C@@H]23)cc1 ?
IDE exosite FP: -7.1*

How did Cc1cccc(-c2ccc(C3[C@@H]4CN(C(=O)C5CCOCC5)C[C@H]3N4)cc2)c1 (stereo partly specified) do in these assays?
IDE exosite FP: -5.1*

What do the screens show for `CCC(=O)Nc1ccc2c(c1)OC[C@@H](C)N(Cc1ccccc1)C[C@@H](C)[C@H](OC)CN(C)C2=O`?
IDE exosite FP: 1.1

How did COc1cccc(C#Cc2ccc([C@H]3[C@H](CO)N4C(=O)CN(S(=O)(=O)c5ccccc5C)C[C@@H]34)cc2)c1 do in these assays?
IDE exosite FP: 0.37

Results for O=C(c1ccc(F)cc1)N1CCCCN2[C@@H](CO)[C@H](c3ccc(C#CC4(O)CCCC4)cc3)[C@@H]2C1 ?
IDE exosite FP: 5.8

How did O=C(C1CCCCC1)N1CC(=O)N2[C@H](CO)[C@H](c3ccc(C#CCc4ccccc4)cc3)[C@@H]2C1 do in these assays?
IDE exosite FP: -0.56

How did CCC(=O)N1CCCCN2[C@H](C1)[C@H](c1ccc(-c3cccnc3)cc1)[C@@H]2CO do in these assays?
IDE exosite FP: 2.5

How did O=C1CNC[C@H]2[C@@H](c3ccc(C#CC4CCCCC4)cc3)[C@@H](CO)N12 do in these assays?
IDE exosite FP: 0.68

How did O=C(Nc1ccccc1F)N1CCCCN2[C@H](CO)[C@H](c3ccc(C#Cc4ccccc4)cc3)[C@@H]2C1 do in these assays?
IDE exosite FP: -1.7

How did COc1cccc(C#Cc2ccc([C@H]3[C@@H](CO)N4C(=O)CN(C(=O)c5ccccc5)C[C@@H]34)cc2)c1 do in these assays?
IDE exosite FP: 0.74

What do the screens show for `COc1ccc2c3c(n(C)c2c1)[C@H](CO)N(C(=O)Cc1ccccn1)CC31CN(CC2CCCCC2)C1`?
IDE exosite FP: 1.1

How did N#C[C@H]1[C@@H](c2ccccc2)[C@H](CO)N1C(=O)CCN1CCCCC1 do in these assays?
IDE exosite FP: -1.4

Results for Cc1ccc(-c2ccc([C@H]3[C@@H](CO)N4C(=O)CN(C(=O)c5cccnc5)C[C@@H]34)cc2)cc1 ?
IDE exosite FP: -1.7

What do the screens show for `OC[C@@H]1[C@@H](c2ccc(-c3ccccc3F)cc2)[C@H]2CN(Cc3ccncc3)CCCCN12`?
IDE exosite FP: 4.1

What do the screens show for `N#C[C@@H]1[C@H](c2ccccc2-c2ccccc2F)[C@H](CO)N1C(=O)c1cccc(F)c1`?
IDE exosite FP: 0.18

How did CC(=O)NC[C@@H]1[C@@H](c2ccc(-c3cccnc3)cc2)[C@H](CO)N1C(=O)C1CCC1 do in these assays?
IDE exosite FP: 1

How did Cc1ccccc1S(=O)(=O)N1CCCCN2[C@H](C1)[C@H](c1ccc(-c3cncnc3)cc1)[C@@H]2CO do in these assays?
IDE exosite FP: 0.57

What do the screens show for `C/C=C/c1ccc([C@H]2[C@H](CO)N3C(=O)CN(C(=O)Cc4cccnc4)C[C@@H]23)cc1`?
IDE exosite FP: 2.1

What do the screens show for `Cc1ccccc1-c1ccc([C@@H]2[C@H](CO)N3CCCCN(C(=O)c4cccnc4)C[C@@H]23)cc1`?
IDE exosite FP: -8.4*

What do the screens show for `O=C(c1cnccn1)N1CC(=O)N2[C@H](C1)[C@@H](c1ccc(-c3ccccc3)cc1)[C@@H]2CO`?
IDE exosite FP: -6*

Results for O=C(CC1CC1)N1CC(=O)N2[C@H](C1)[C@@H](c1ccc(C#Cc3ccc(F)cc3)cc1)[C@@H]2CO ?
IDE exosite FP: 0.15

How did COc1ccccc1NC(=O)C[C@H]1CC[C@H]2[C@@H](COc3ccc(NS(C)(=O)=O)cc3C(=O)N2C)O1 do in these assays?
IDE exosite FP: -6.1*

Results for COc1ccc2c3c([nH]c2c1)[C@H](CO)NCC31CCN(C(=O)Nc2ccccc2F)CC1 ?
IDE exosite FP: 0.36

What do the screens show for `COc1cccc(-c2ccc([C@@H]3[C@H](CO)N4C(=O)CN(C(=O)c5cccnc5)C[C@@H]34)cc2)c1`?
IDE exosite FP: -1.6

Results for CC(C)CC#Cc1ccc([C@@H]2[C@H]3CN(C(=O)Cc4ccccc4)CC(=O)N3[C@H]2CO)cc1 ?
IDE exosite FP: 3

Results for Cc1ccc(-c2ccc([C@@H]3[C@@H](CO)N4C(=O)CN(C(=O)Cc5ccccn5)C[C@@H]34)cc2)cc1 ?
IDE exosite FP: -2.6

How did COc1ccc(-c2ccc([C@@H]3[C@@H](CO)N(C(=O)C4CCOCC4)[C@H]3C#N)cc2)cc1 do in these assays?
IDE exosite FP: -1

How did Cn1cnc(S(=O)(=O)N[C@@H]2CC[C@H](CC(=O)NCC3CCCCC3)O[C@@H]2CO)c1 do in these assays?
IDE exosite FP: 0.99

Results for O=C(CC1CC1)N1CC2(C1)[C@@H](c1ccccc1)[C@H](CO)N2C(=O)c1ccccn1 ?
IDE exosite FP: -0.56

Results for COc1ccccc1-c1ccc(C2[C@H]3CNC[C@@H]2N3Cc2nccs2)cc1 (stereo partly specified) ?
IDE exosite FP: -2.3

Results for COCC(=O)NC[C@H]1N[C@H](CO)[C@H]1c1ccc(C2=CCCCC2)cc1 ?
IDE exosite FP: 2.7

What do the screens show for `CC(=O)N1CCCCN2[C@@H](CO)[C@H](c3ccc(-c4cccc(C(=O)N(C)C)c4)cc3)[C@@H]2C1`?
IDE exosite FP: 4.6

How did COc1ccccc1NC(=O)N1CCCCN2[C@H](CO)[C@H](c3ccc(C#Cc4ccccc4)cc3)[C@H]2C1 do in these assays?
IDE exosite FP: -0.26

How did COc1cccc(-c2ccc([C@H]3[C@H](C#N)N(C(=O)c4ccccn4)[C@H]3CO)cc2)c1 do in these assays?
IDE exosite FP: -2.9

What do the screens show for `Cc1ccc(OC(=O)N(C)C[C@@H]2OCc3ccccc3-c3ccccc3C(=O)N([C@H](C)CO)C[C@H]2C)cc1`?
IDE exosite FP: 0.9

How did O=C(Nc1ccc(F)cc1)N1C[C@@H]2N[C@H](C1)C2c1ccc(/C=C/c2ccccc2)cc1 (stereo partly specified) do in these assays?
IDE exosite FP: 0.82

Results for Cc1cccc(-c2ccc([C@H]3[C@@H](CO)N4C(=O)CN(C(=O)c5cccnc5)C[C@H]34)cc2)c1 ?
IDE exosite FP: -15*

Results for CCS(=O)(=O)N1CCC2(CC1)CN(C(=O)c1cccc(F)c1)[C@@H](CO)c1c2c2ccc(OC)cc2n1C ?
IDE exosite FP: 0.76

Screening results deposited in PubChem by Broad Institute.
